Assay [1] addresses Lysosomal acid glucosylceramidase (Homo sapiens) (UniProt P04062). Briefly: Glucocerebrosidase-p2 (AID 348; in the data active = potency below about 10 µM; note: potency is the fitted concentration of half-maximal effect). As to conditions: purified GBA, blue fluorogenic substrate, 40 min. Put shortly: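 Normal human glucocerebrosidase (0.2 nM) with blue fluorogenic substrate (80 uM final) in citrate/phosphate pH 5.9 with 10mM sodium taurocholate, 0.01% tween-20; 40 min RT, NaOH/glycine stop; fluorescence Ex 365/Em 440; AC50 from a titration from 0.6 nM upwards.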

Assay [2] can be described thus: AP1 Signaling Pathway (AID 357).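 Note: ME-180 reporter cells stimulated with EGF at its EC50 level; % is set by controls: 0 for no effect and ±100 for the full control effect.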 As to conditions: ME-180 AP-1-bla reporter, EGF-induced, beta-lactamase ratio, 5 h; at 7.69 µM (top of the series) unless noted. Summed up:
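Read-out was the 460nm/530nm emission ratio (excitation 405nm) after CCF4 loading for 2.5 hours at room temperature. Cells carried an AP-1-driven beta-lactamase reporter, were stimulated with EC50 EGF plus compound for 5 hours, and AC50 values came from titrations.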

Assay [3] concerns the target Cytochrome P450 1A2 (Homo sapiens) (UniProt P05177). Briefly: p450-cyp1a2 (AID 410; calls by dose curve; note: potency is the fitted concentration of half-maximal effect). As to conditions: recombinant CYP1A2, luciferin-ME demethylation, luminescence; series mostly up to 11.4 µM. Summed up: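 O-Demethylation of luciferin 6' methyl ether by human CYP1A2 is monitored as luciferase luminescence. Substrate sits at Km (100uM); enzyme is 20nM. Values are scaled to 57 uM furafylline as maximal inhibition.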

The nature of assay [4]: NFAT Signaling Pathway (AID 444).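 Note: carbachol stimulus at about its EC50 of 1 µM final; % is set by controls: 0 for no effect and ±100 for the full control effect.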 As to conditions: Jurkat NFAT-bla M1, carbachol, beta-lactamase ratio, 5 h; at 7.69 µM (top of the series) unless noted. Put shortly: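 Jurkat cells carrying an NFAT-driven β-lactamase reporter and co-transfected muscarinic M1 receptor were treated with compound plus carbachol (1 uM final, an EC50 level) for 5 h at 37 °C. CCF4 loading followed for 1 h at RT; 460/530 nm ratio gave %activity.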

Assay [5] can be described thus: Stat Signaling Pathway (AID 446).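 Note: ME-180 cervical cancer cells given 40 pM IL-6 alongside compound; SIE-controlled beta-lactamase reporter measured as 460/530 nm FRET emission ratio; % is set by controls: 0 for no effect and ±100 for the full control effect.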 Conditions: ME-180 SIE beta-lactamase reporter, IL-6 stimulated, 5 h; at 7.69 µM (top of the series) unless noted. Summed up: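 FRET read-out (405 nm excitation, 460/530 nm emission) of a beta-lactamase reporter under a STAT-inducible element in ME-180 cervical carcinoma cells. Cells with compound receive 40 pM IL-6 for 5 h. Values are normalised to AC90 stimulation and AC90 JAK-inhibitor controls.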

Assay [6] has as its target Glucocorticoid receptor (Homo sapiens) (UniProt P04150). Description: GR-GFP Redistribution (AID 450;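 active = compounds whose dose series gives a full or clear partial fitted curve of increased nuclear translocation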; note: potency is the fitted concentration of half-maximal effect). As to conditions: U2OS GR-GFP nuclear translocation, laser cytometry, 2 h.
The target is the same in assay [7]. Description: GR-EFC Redistribution (AID 451; calls by dose curve; note: potency is the fitted concentration of half-maximal effect). As to conditions: CHO-K1 GR-EFC translocation, beta-gal luminescence, 2 h. Put shortly: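 CHO-K1 cells stably expressing nuclear-localized β-gal enzyme acceptor and GR fused C-terminally to the enzyme donor fragment; ligand-driven nuclear translocation restores β-gal by complementation. Compounds titrated up to 46 uM final, 2 h at 37 °C; luminescence read.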

Assay [8] deals with Mitogen-activated protein kinase 10 (Mus musculus) (UniProt Q61831). Briefly: JNK3 AlphaScreen Assay (AID 530).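 Note: kinase came from lysate of stimulated human HepG2 cells; % is set by controls: 0 for no effect and ±100 for the full control effect.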 As to conditions: JNK3 lysate, c-Jun phosphorylation; series mostly up to 11.4 µM. Summed up: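 Phosphorylation of biotinylated GST-cJun(1-79) at Ser73 is measured by AlphaScreen proximity luminescence. Enzyme is JNK3 in HepG2 lysates activated with interleukin-1beta and tumor necrosis factor alpha; ATP is 10 uM final.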
In general terms: In Alpha technology, singlet oxygen from a donor bead excites a nearby acceptor bead.

In assay [9] the target is Cytochrome P450 3A4 (Homo sapiens) (UniProt P08684). Description: qHTS Assay for Inhibitors and Substrates of Cytochrome P450 3A4 (AID 884; active = well fitted curve in the direction sought with a large enough effect; an effect the other way counts as inactive or inconclusive; note: potency is the fitted concentration of half-maximal effect; nearly all actives have a fitted effect of over 50% in size). Conditions: recombinant CYP3A4, Luciferin-PPXE luminescence; series mostly up to 57.1 µM. Summed up: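 Luminescent readout of luciferin produced by CYP3A4 (20 nM) dealkylation of Luciferin-PPXE, 25 uM (its KM). NADPH-driven reaction ran 60 min at RT after 10 min compound preincubation; data scaled to 57 uM ketoconazole as 100% inhibition.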
Sequence of Cytochrome P450 3A4 (Homo sapiens) (P08684 whole entry, looked up): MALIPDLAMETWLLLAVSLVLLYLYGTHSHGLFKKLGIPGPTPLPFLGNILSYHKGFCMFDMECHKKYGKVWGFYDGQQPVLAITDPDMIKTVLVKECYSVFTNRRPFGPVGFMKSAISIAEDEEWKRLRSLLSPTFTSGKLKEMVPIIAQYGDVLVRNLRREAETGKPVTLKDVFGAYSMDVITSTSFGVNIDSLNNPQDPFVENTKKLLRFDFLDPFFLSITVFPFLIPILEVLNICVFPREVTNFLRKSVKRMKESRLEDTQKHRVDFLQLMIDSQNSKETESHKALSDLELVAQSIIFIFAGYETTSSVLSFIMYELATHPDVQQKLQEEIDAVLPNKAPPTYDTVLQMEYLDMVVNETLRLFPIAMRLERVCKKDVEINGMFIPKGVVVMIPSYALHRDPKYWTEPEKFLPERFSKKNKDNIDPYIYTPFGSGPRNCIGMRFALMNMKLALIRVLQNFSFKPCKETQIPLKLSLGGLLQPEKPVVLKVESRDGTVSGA
In general terms: In qHTS, concentration-response curves come from the screen itself.

The target is the same in assay [10]. Briefly: qHTS Assay for Activators of Cytochrome P450 3A4 (AID 885; active = well fitted curve in the direction sought with a large enough effect; an effect the other way counts as inactive or inconclusive; note: nearly all actives have a fitted effect of over 65% in size). As to conditions: recombinant CYP3A4, Luciferin-PPXE luminescence, 60 min; series mostly up to 11.4 µM. Put shortly:
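Luminescent readout of luciferin formed from 25 uM Luciferin-PPXE (KM level) by 20 nM CYP3A4 in 200 mM KPO4, with 60 min NADPH-driven reaction at room temperature after 10 min compound exposure. Ketoconazole (57 uM) defined 100% inhibition.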

A short description of assay [11]: qHTS Assay for Identification of Small Molecule Agonists for Hypoxia Response Element Signaling Pathway (AID 914; active = well fitted activation curve with a large enough effect in the signal ratio, with a control signal flat, not every such curve was filed as active; the % refers to the signal ratio; note: % of control where 0% means no effect). Conditions: ME-180 (cervical carcinoma) HRE-bla reporter, beta-lactamase ratio, CoCl2, 17 h; activation: stronger effect = higher value. Summed up: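 Read-out: CCF4 FRET ratio of 460nm to 530nm emission (excitation 405nm) after 2.5 hours at room temperature, taken from HRE-bla ME-180 cells that had been exposed to compound and EC50 CoCl2 for 17 hours.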

Assay [12] addresses 3',5'-cyclic-AMP phosphodiesterase 4B (Homo sapiens) (UniProt Q07343). Description: qHTS Assay for Inhibitors of PDE-IV (AID 607; active = well fitted activation curve with a large enough effect in the main read-out, with a control signal flat, not every such curve was filed as active; note: % of control where 0% means no effect). As to conditions: HEK293 ACTOne CNG channel cells, membrane potential fluorescence; series mostly up to 22.9 µM. Summed up: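 Cell-based read-out of cAMP via a modified cyclic nucleotide-gated channel and membrane potential dye (535/590 nm) in HEK293 cells expressing PDE4 endogenously. Compounds tested up to 22.9 uM final; 100 uM RO 20-1724 reference.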

The target in assay [13] is Cytochrome P450 2D6 (Homo sapiens) (UniProt P10635). Briefly: qHTS Assay for Inhibitors and Substrates of Cytochrome P450 2D6 (AID 891; active = well fitted curve in the direction sought with a large enough effect; an effect the other way counts as inactive or inconclusive; note: nearly all actives have a fitted effect of over 60% in size; note: potency is the fitted concentration of half-maximal effect). As to conditions: recombinant CYP2D6, luciferin-ME EGE luminescence; series mostly up to 11.4 µM. Summed up:
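Luminescent read-out of luciferin formed by 5 nM human CYP2D6 demethylating 30 uM Luciferin-ME EGE (Km level) over 60 min at room temperature after NADPH regeneration addition. Data normalized to full inhibition by 1.43 uM quinidine.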

Assay [14] has as its target Cytochrome P450 2C19 (Homo sapiens) (UniProt P33261). Description: qHTS Assay for Inhibitors and Substrates of Cytochrome P450 2C19 (AID 899; active = well fitted curve in the direction sought with a large enough effect; an effect the other way counts as inactive or inconclusive; note: potency is the fitted concentration of half-maximal effect; nearly all actives have a fitted effect of over 60% in size). As to conditions: recombinant CYP2C19, luciferin-H EGE luminescence; series mostly up to 11.4 µM. Put shortly: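 In 50mM KPO4, the reaction held 5nM enzyme and KM-level (10uM) Luciferin-H EGE; it ran 60 min at 37C after NADPH regeneration and a 10 min compound preincubation. Luminescence values were scaled to 57uM ketoconazole as complete inhibition.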

Values without a mark were called inactive. Records with an inconclusive call do not appear. Active and inactive are the calls of the source. Unless noted, calls come from the whole dose curve; as a rule, active = well fitted curve in either direction with a large enough effect (not every such curve was filed as active); inconclusive = small, poorly fitted or top-dose-only effect, or another doubt; inactive = flat fitted curve, though single readings scatter. Some results are limits rather than exact numbers.

Sequence of Lysosomal acid glucosylceramidase (Homo sapiens) (P04062 whole entry, looked up): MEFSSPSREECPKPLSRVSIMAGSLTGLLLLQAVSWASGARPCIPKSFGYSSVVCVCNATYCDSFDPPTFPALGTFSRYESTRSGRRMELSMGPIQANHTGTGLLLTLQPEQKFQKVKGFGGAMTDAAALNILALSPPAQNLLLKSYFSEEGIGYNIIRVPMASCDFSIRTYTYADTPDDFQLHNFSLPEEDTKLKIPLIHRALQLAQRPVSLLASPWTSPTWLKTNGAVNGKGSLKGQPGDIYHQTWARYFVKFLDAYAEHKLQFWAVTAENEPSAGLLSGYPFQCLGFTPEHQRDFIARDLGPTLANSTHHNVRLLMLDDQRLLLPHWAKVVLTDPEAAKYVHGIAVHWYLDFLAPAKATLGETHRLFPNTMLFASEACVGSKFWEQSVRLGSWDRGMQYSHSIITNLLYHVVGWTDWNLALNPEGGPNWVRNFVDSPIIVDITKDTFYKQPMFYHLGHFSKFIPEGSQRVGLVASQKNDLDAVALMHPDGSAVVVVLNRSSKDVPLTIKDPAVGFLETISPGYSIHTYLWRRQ
Sequence of Cytochrome P450 1A2 (Homo sapiens) (P05177 whole entry, looked up): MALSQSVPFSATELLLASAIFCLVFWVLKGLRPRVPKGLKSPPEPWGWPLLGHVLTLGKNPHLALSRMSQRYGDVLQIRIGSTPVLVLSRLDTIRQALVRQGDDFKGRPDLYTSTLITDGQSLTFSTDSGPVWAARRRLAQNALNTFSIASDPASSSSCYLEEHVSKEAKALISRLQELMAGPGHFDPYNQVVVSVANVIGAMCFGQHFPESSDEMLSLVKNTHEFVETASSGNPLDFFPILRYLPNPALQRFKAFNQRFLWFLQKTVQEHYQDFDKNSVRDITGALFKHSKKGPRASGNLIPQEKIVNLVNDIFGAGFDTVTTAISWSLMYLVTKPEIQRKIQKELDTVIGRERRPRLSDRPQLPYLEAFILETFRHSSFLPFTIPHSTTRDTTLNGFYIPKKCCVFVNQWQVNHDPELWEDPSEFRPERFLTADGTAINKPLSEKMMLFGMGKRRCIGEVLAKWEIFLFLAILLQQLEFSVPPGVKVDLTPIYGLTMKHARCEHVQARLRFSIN
Sequence of 3',5'-cyclic-AMP phosphodiesterase 4B (Homo sapiens) (Q07343 whole entry, looked up): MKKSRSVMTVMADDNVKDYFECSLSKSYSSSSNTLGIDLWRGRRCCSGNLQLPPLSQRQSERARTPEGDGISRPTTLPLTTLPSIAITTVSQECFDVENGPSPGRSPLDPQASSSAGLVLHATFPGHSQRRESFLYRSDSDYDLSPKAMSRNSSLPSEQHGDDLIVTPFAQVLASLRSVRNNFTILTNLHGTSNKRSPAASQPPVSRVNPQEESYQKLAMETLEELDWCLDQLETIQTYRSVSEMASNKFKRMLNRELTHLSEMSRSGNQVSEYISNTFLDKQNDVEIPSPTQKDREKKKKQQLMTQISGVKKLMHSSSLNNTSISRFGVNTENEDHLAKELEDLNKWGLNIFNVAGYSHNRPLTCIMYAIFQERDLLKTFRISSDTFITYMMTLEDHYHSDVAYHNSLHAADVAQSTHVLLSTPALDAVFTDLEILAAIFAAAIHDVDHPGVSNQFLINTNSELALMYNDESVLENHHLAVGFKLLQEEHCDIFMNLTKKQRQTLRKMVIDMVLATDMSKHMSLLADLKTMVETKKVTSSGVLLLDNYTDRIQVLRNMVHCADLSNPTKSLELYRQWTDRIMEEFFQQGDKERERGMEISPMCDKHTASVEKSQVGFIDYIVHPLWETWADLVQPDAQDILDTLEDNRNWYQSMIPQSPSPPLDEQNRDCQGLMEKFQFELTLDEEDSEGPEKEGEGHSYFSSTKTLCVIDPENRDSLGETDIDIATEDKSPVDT
Sequence of Glucocorticoid receptor (Homo sapiens) (P04150 whole entry, looked up, the tested form may be a part): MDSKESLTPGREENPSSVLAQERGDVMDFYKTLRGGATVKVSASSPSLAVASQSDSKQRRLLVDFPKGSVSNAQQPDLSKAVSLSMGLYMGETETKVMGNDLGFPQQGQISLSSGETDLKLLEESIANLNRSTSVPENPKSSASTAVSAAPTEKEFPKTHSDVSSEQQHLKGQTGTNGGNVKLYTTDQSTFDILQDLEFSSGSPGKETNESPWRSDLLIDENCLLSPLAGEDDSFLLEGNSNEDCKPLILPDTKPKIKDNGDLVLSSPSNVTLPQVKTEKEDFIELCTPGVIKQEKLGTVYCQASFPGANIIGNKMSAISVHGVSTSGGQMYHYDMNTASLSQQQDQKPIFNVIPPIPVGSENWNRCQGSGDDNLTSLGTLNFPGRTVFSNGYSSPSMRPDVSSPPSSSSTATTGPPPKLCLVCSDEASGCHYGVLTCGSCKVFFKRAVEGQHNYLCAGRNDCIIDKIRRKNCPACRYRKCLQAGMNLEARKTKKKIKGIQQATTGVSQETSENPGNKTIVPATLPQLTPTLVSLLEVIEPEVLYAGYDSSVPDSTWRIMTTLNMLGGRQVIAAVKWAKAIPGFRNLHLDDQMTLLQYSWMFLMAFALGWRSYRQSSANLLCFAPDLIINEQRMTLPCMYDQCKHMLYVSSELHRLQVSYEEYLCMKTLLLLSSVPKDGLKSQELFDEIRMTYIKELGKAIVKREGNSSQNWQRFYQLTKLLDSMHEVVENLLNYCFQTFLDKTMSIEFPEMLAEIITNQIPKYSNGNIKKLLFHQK
Sequence of Cytochrome P450 2D6 (Homo sapiens) (P10635 whole entry, looked up): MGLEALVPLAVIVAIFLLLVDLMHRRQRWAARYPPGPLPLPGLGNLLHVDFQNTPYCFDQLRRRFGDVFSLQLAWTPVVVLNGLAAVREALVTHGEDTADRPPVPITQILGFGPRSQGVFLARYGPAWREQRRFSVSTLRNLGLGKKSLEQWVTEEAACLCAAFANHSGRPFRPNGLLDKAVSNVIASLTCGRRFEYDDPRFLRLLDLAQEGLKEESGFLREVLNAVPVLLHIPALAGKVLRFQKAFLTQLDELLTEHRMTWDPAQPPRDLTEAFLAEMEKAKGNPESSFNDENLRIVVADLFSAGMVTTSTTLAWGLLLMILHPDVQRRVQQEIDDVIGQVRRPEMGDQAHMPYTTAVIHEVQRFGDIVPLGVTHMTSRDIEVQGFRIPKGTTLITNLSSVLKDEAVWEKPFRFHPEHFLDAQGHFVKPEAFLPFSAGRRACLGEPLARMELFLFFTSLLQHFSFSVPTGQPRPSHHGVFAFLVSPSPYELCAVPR
Sequence of Cytochrome P450 2C19 (Homo sapiens) (P33261 whole entry, looked up): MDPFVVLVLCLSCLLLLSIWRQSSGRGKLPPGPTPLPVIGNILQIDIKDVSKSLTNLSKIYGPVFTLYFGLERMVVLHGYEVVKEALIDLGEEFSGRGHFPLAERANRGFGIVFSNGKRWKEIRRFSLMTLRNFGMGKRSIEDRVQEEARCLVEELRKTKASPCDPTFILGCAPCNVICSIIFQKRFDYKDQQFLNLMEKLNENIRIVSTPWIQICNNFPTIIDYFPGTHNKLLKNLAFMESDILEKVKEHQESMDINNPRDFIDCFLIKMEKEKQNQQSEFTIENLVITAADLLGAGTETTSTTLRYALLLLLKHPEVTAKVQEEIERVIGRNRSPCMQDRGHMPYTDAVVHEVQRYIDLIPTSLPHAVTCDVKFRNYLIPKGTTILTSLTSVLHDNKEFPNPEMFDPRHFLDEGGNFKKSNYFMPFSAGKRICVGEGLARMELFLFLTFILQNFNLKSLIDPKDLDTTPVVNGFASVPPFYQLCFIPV

For `Cc1ccc2c(c1)N[C@H](c1ccc(C(=O)O)cc1)c1cccn1-2`, the Potency in [1] is over 11.4 µM; in assay [3] it was 0.794 µM (active); in assay [6], over 46 µM; in assay [7] it was over 9.22 µM; in assay [9] it was 0.0501 µM (active). Also, the activity change, negative = inhibition in assay [2] is -23.5%; in assay [4] it was -7.71%. The activity, negative = inhibition in assay [5] is -5.32%. In addition, the Potency result in assay [8] and in [10] was “inactive” in each case. The activation in assay [11] was -21.9%.
For the compound `O=C(O)[C@@H]1[C@@H](C(=O)Nc2ncccn2)[C@@H]2C=C[C@@H]1O2`, the Potency in assay [1] is over 11.4 µM; in assay [6], over 46 µM; in assay [7], over 9.22 µM. Further, the figures for the activity change, negative = inhibition in [2], in assay [3] and in assay [4] were -0.979%, -13.2% [at 2.29 µM] and 0.85%, respectively. In addition, in [5], the activity, negative = inhibition is 9.29%. For the same compound, the Potency entry in assay [8] and in assay [12] was “inactive” each time. The activation in [11] was 18.9%.
Regarding `O=C(O)c1ccc(/C=N\N=C2c3ccccc3-c3ccccc32)cc1`, the values for the Potency in [1], in [3] and in assay [6] were over 11.4 µM, 0.126 µM (active) and over 46 µM, respectively. The activity change, negative = inhibition in assay [2] is -12.4%; in [4], -25.2%. In assay [5], the activity, negative = inhibition is -6.87%. In addition, the Potency result in assay [8], in assay [12] and in assay [13] was “inactive” throughout.
`O=C(O)Cn1ccnc1[N+](=O)[O-]`: the Potency was over 11.4 µM in assay [1] and over 46 µM in [6]. In addition, the activity change, negative = inhibition is 9.71% in assay [2] and -1.99% in assay [4]. Moreover, the Potency result in assay [3], in [8] and in assay [12] was “inactive” in each case. Also, the activity, negative = inhibition in assay [5] is 6.87%.
As to `O=C1c2ccccc2C(=O)c2c(NC3CCCCC3)ccc(Nc3ccc(S(=O)(=O)O)cc3)c21`, the Potency is over 11.4 µM in [1]; 1.26 µM (active) in [3]; over 46 µM in [6]; over 9.22 µM in assay [7]; 3.98 µM (active) in [14]. Besides, the activity change, negative = inhibition was -7.28% in [2] and -27.6% in assay [4]. In [5], the activity, negative = inhibition is -10.9%. Further, in assay [12], the Potency result was “inactive”.
`Cc1ccc(C(N)=Nc2ccccc2)cc1`: the Potency is over 11.4 µM in assay [1], over 46 µM in [6], over 9.22 µM in assay [7] and 3.16 µM (active) in [13]. In addition, the values for the activity change, negative = inhibition in assay [2] and in assay [4] were 18.3% and -2.23%, respectively. Further, the Potency result in assay [3] and in assay [12] was “inactive” throughout. In addition, in assay [5], the activity, negative = inhibition is -4.47%.
With `Nc1nc(-c2cccs2)cs1`, the Potency in assay [1] is over 11.4 µM; in assay [6], over 46 µM; in assay [7], over 9.22 µM. Besides, the activity change, negative = inhibition in assay [2] was 1.24%; in assay [3] it was -30.1% [at 2.29 µM]; in assay [4], 6.96%. In addition, the activity, negative = inhibition in [5] is 5.4%. Also, the Potency entry in [12] and in assay [10] was “inactive” in each case. The activation in [11] is -9.81%.
Consider `CN(C)c1ccc(N=Nc2cccc3ccoc23)cc1`, for which the Potency was over 11.4 µM in assay [1], 0.251 µM (active) in assay [3], over 46 µM in [6] and over 9.22 µM in assay [7]. In addition, the activity change, negative = inhibition in assay [2] was 1.15%; in assay [4], -18.9%. Moreover, in assay [5], the activity, negative = inhibition is 4.35%. Also, the Potency entry in [12] and in assay [10] was “inactive” in each case.
